Assay outcomes: PubChem, several laboratories
sEH activator: soluble epoxide hydrolase activators, primary screen, biochemical, human sEH | purified human sEH enzymatic activity, activator screen | 91,000 tested, 0.04% active | AID 717, 2007 | activation, % at 2 µM; in the data active means activation above about 37%
Target sequence (P34913 whole entry, looked up): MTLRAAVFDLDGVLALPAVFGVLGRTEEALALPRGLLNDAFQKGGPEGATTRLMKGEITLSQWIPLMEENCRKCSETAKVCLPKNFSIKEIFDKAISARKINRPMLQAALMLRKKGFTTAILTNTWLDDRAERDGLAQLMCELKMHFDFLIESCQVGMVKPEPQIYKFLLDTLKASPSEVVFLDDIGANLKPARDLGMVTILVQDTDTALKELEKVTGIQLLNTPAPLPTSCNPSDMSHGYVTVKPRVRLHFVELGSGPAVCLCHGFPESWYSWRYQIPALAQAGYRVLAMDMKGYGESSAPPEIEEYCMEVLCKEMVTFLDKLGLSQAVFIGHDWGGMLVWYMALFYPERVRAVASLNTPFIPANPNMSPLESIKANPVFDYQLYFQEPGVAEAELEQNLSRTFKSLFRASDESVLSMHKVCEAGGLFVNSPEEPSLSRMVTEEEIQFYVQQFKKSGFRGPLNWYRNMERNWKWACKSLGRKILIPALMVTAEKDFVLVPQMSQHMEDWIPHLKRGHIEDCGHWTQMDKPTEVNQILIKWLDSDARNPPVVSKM
CYP2C9 act: human CYP2C9 activators, primary screen, biochemical, luminescence; Cytochrome P450 2C9 (Homo sapiens), P11712; recombinant CYP2C9, luciferin-H conversion; hits give high values; factor 1 = untreated enzyme, 0 = blocked; activation factor at 5 µM; 96,000 tested, 1.4% active; AID 1024, 2008;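 active means activation factor of 2 or more for CYP2C9 at a 5 µM dose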;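 further: 0 = sulfaphenazole-blocked wells and 1 = vehicle-only wells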
sEH inh: soluble epoxide hydrolase inhibitors, primary screen, biochemical, human sEH; recombinant human sEH enzymatic activity assay; inhibition, % at 2 µM; 91,000 tested, 0.34% active; AID 707, 2007; in the data active means inhibition above about 80%
CYP2C19 inh: blockers of cytochrome P450 2C19 activity – biochemical, luminescence, ADME assay, primary screen; 96,000 tested, 21% active; AID 778, 2007; P33261; inhibition, % at 5 µM; CYP2C19 Supersomes, luciferin-H EGE luminescence, 30 min;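 active means CYP2C19 inhibition above a set limit at 5 µM in the primary screen, cut at about 50% in these data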;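 further: plate controls were negative control wells for no effect and 2.5 mM tranylcypromine positive control for full effect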
CYP2C9 inhib: blockers of cytochrome P450 2C9 activity – biochemical, luminescence, ADME assay, primary screen. inhibition, % at 5 µM. CYP2C9 Supersomes, luciferin-H conversion. 96,000 tested, 20% active. P11712;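 active means blocking of liver enzyme CYP2C9 beyond about 50% at 5 µM, limit read from the data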
CYP2C19 act: human CYP2C19 activators, primary screen, biochemical, luminescence; 96,000 tested, under 10 active; activation factor at 5 µM; recombinant CYP2C19, luciferin-H EGE luminescence; hits give high values; 0 = fully inhibited enzyme, 1 = untreated enzyme;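 active means activation factor of at least 2 at 5 µM in the primary screen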;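 further: 0 = wells with 2.5 mM tranylcypromine and 1 = vehicle-only wells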
* marks the source's active call; other numbers are inactive results; x = no result given. Rows were chosen to be rich in hits. Some 27% of all compounds tested hit in one or more screens of this group.

SMILES	sEH activator	CYP2C9 act	sEH inh	CYP2C19 inh	CYP2C9 inhib	CYP2C19 act
COC(=O)c1ccccc1NC(=S)NC(=O)c1ccccc1C	0.5	0.7	-0.6	51.2*	26.7	0.5
CC(NC(=O)c1cc2sccc2n1C)c1ccc2c(c1)OCCO2 (configuration not stated)	-42.7	0.2	41.3	22.5	81.6*	0.8
O=C(CSc1nnc(-c2ccccn2)n1Cc1ccccc1)Nc1ccc2c(c1)OCO2	8.2	0.8	-8.0	0.8	15.0	1
COc1ccc2[nH]c(=O)c(CN(CCCN(C)C)C(=O)Nc3ccc(F)cc3)cc2c1	-9.1	1.1	8.3	15.6	-5.3	0.8
CCOC(=O)C1=C(C)NC(=S)NC1c1ccc(-c2cccc(Cl)c2C)o1 (configuration not stated)	10.2	0.5	-12.2	21.6	50.3*	0.8
COC(=O)c1cc(Br)c(=O)n(CCc2ccccc2)c1	0.9	0.9	0.7	61.6*	13.6	0.4
O=C(CCCc1c[nH]c2ccccc12)N1CCN(c2ccc(N3CCOCC3)nn2)CC1	9.9	0.7	-6.1	57.5*	31.5	0.4
O=C(CCc1ccc(S(=O)(=O)N2CCOCC2)cc1)OCc1nc2ccccc2s1	-4.7	0.7	7.8	-0.6	25.1	1
O=C(Nc1ccc(S(=O)(=O)N2CCCC2)cc1)c1cccnc1	-46.8	0.3	45.7	25.9	70.8*	0.7
NC(=O)CN1CCN(c2ccccc2F)CC1	x	1.1	x	-10.1	-12.1	1.1
CC(C)(C)NC(=O)CC(CC(=O)O)c1ccccc1 (configuration not stated)	11.1	1	-12.2	-4.0	-2.5	1
Cc1ccc(-c2nnc(C)c(N3CCOCC3)n2)cc1	0.8	1	-3.4	11.9	1.2	0.9
Cc1ccnc(NS(=O)(=O)c2ccc(N=CC3=C(O)CC(C)(C)CC3=O)cc2)n1	3.7	1.2	1.6	-18.6	-24.3	1.2
COc1cccc(C(=O)Cn2c(=O)n(CC3CCCO3)c(=O)c3ccccc32)c1 (configuration not stated)	6.2	0.6	-5.9	19.1	42.1	0.8
COC(CNC(=O)c1cc(C(=O)c2c(-c3c(Cl)cccc3Cl)noc2C)c[nH]1)OC	10.7	0.8	-7.7	13.4	23.3	0.9
Cc1[nH]n(-c2ccccc2)c(=O)c1C(C[N+](=O)[O-])c1ccc(Br)cc1 (configuration not stated)	-6.0	0.1	8.2	53.2*	94.9*	0.5
COc1ccc(OCCC(=O)NC2=NCCS2)cc1	10.7	1.2	-10.3	75.5*	-18.2	0.2
O=C(Cn1cnc2c(nnn2Cc2ccc(Cl)cc2)c1=O)NCc1ccco1	1.9	x	-4.0	x	x	x
CC(=O)N(C)c1nnc(-c2ccccn2)s1	12.9	x	-9.7	x	x	x
Cc1ccc2nc(C3CCN(CC(=O)Nc4ccc5c(c4)OCCO5)CC3)[nH]c2c1	9.4	0.2	-8.7	80.2*	77.8*	0.2
COCc1cc(=O)n2[nH]c(C(F)(F)F)nc2n1	5.4	1.1	-8.2	-3.8	-5.2	1
CN(C)c1ccc(CNn2cnnc2SCc2ccc(F)cc2)cc1	7.1	0.4	-7.0	98.4*	62.6*	0
C=CCNc1ccc(F)c(F)c1N1CCCCCC1=O	-19.8	1.6	19.2	15.4	-60.2	0.8
CC(=O)OC1CC(C)N(C(=O)c2ccccc2)c2ccc(C)cc21 (configuration not stated)	1.3	0.9	-0.8	85.1*	10.6	0.1
CCCCn1c(SCC2CCCCO2)nc2cc(S(N)(=O)=O)ccc21 (configuration not stated)	-0.7	0.5	1.2	6.6	45.6	0.9
SMILES	sEH activator	CYP2C9 act	sEH inh	CYP2C19 inh	CYP2C9 inhib	CYP2C19 act
COc1cc(/C=C/C(=O)NCc2cccnc2)cc(OC)c1OC	7.5	1	-7.1	14.5	-1.1	0.9
CCCCC(CC)COC1(c2ccccc2)OC(=O)c2ccccc21 (configuration not stated)	6.0	0.5	-5.3	28.5	46.4	0.7
Cn1c(Cc2cccs2)n[nH]c1=S	-5.7	1.1	5.3	3.7	-6.6	1
COc1ccc(S(=O)(=O)N2N=C(C)Oc3ccccc3C2=O)cc1	2.7	0.9	-3.8	64.8*	8.6	0.4
CCOC(=O)Cc1csc2nc3sc(C)c(C)c3c(=O)n12	4.1	0.8	1.3	55.5*	16.7	0.4
CNC(=O)C1CC(=O)N(CCCc2ccccc2)C(=Nc2ccccc2)S1 (configuration not stated)	8.5	0.4	-6.4	64.6*	56.3*	0.4
CCCS(=O)(=O)N1CCN(c2ccccn2)CC1	-2.0	0.6	3.3	69.3*	39.5	0.3
CCN(CC)CCCN(Cc1cc2cc(OC)ccc2[nH]c1=O)C(=O)Nc1ccc(F)cc1	2.5	0.2	-4.4	62.3*	84.4*	0.4
C/C(Cl)=C\Cn1c(N2CCCCCC2)nc2c1c(=O)n(C)c(=O)n2C	-0.6	0.1	0.1	46.6	85.1*	0.5
CCOc1ccc(NC(=O)CS(=O)(=O)c2cn(CC)c3ccccc23)cc1	-24.3	0.6	23.5	8.9	37.5	0.9
Cc1cccc(S(=O)(=O)c2c(N)n(Cc3ccco3)c3nc4ccccc4nc23)c1	15.3	0	-16.6	90.8*	95.9*	0.1
C#CCN1C(=O)C(O)(CC(=O)c2cccc(OC)c2)c2ccccc21 (configuration not stated)	-2.9	1	0.9	32.7	-0.7	0.7
Cc1ccc(-c2onc3ccc(C4(C)OCCO4)cc23)cc1	4.9	0.5	-4.6	59.9*	53.9*	0.4
O=C(CSc1nnc(C2CC2)n1-c1ccccc1)NCCc1ccccc1	1.7	1	-3.5	18.4	4.7	0.8
COc1ccccc1-c1cc(C(=O)Nc2c(F)cc(F)cc2Br)no1	8.4	1.1	-7.1	-3.0	-9.1	1
O=C(C1CCCN1C(=O)c1cccs1)N1CCc2ccccc21 (configuration not stated)	17.4	0.8	-15.9	53.9*	17.9	0.5
CC(SC1=NCCS1)C(=O)Nc1nnc(-c2ccc(Br)cc2)s1 (configuration not stated)	x	0.4	x	-18.3	56.7*	1.2
Oc1[nH]c2ccccc2c1C=Nc1ccc2c(c1)OCCO2	-11.5	1	14.6	18.4	-2.9	0.8
N#Cc1c(-c2ccccc2)nc2n(c1=O)CCS2	-17.2	1.1	17.1	20.5	-12.1	0.8
CCOC(=O)c1[nH]c2c(c1C)C(=O)CC(c1ccc(OC)c(OC)c1)C2 (configuration not stated)	6.7	0.2	-4.6	22.0	81.4*	0.8
O=C(NCCC1=CCCCC1)C1CC(=O)N(C2CCCCCC2)C1 (configuration not stated)	-3.1	0.4	1.7	51.8*	57.4*	0.5
Cc1ccc(NCc2ccccc2OCc2ccccc2F)cc1	-1.7	0.6	3.7	56.8*	41.2	0.4
